What all share (format): functional
Assay [1] deals with Plasmodium falciparum. Briefly: GSK_TCMDC: Inhibition of Plasmodium falciparum 3D7 in whole red blood cells, using parasite LDH activity as an index of growth. Test compounds present at 2uM.
In assay [2] the test system is Plasmodium falciparum. Briefly: GSK_TCMDC: Inhibition of Plasmodium falciparum Dd2 in whole red blood cells, using parasite LDH activity as an index of growth. Test compounds present at 2uM.
Assay [3] has as its system HepG2. Briefly: GSK_TCMDC: Percent inhibition of human HepG2 cell line. Test compounds present at 10uM.

For the molecule `O=C(O)C(F)(F)F.c1cc(CNCCN2CCNCC2)cc(-c2cccc(-c3nc4ccccc4[nH]3)c2)c1`, the Inhibition (usually the percentage by which the read-out fell short of the control) came out at 89% in assay [1], 1% in assay [2] and 11% in assay [3].

For `Cc1cc(NC(=O)NCCN2CCC(NC(=O)c3cccc(Br)c3)C2)c2ccccc2n1.O=C(O)C(F)(F)F` (centres undefined), the Inhibition in assay [1] is 100%; in assay [2] it was 60%; in assay [3], 0%.

With `CCn1ncc(Cl)c1CN(C)S(=O)(=O)c1ccc2ccccc2c1`, the Inhibition in assay [1] is recorded as 100%; in assay [2], 91%; in assay [3], 16%.

For `C=CCn1c(=N)c(C(=O)NCc2ccc(F)cc2)cc2c(=O)n3cccc(C)c3nc21`, the Inhibition in assay [1] turned out to be 92%; in assay [2] it was 11%; in assay [3] it was 16%.

For the molecule `O=C(O)c1ccc(OCOCOc2ccc(C(=O)O)c(O)c2)cc1O`, the figures for the Inhibition in assay [1], in assay [2] and in assay [3] were 99%, 0% and 0%, respectively.

For the molecule `COc1cc(NC(=O)N2CCOC(CCN3CCC(c4ccccc4)CC3)(c3ccc(Cl)c(Cl)c3)C2)cc(OC)c1OC` (centres undefined), the Inhibition was determined as 93% in assay [1], 73% in assay [2] and 15% in assay [3].

Regarding `CCc1c(CCNCCCCCCNC(C)Cc2ccc3c(c2CC)OCO3)ccc(OC)c1OC.Cl` (centres undefined), the Inhibition is 100% in assay [1], 64% in assay [2] and 100% in assay [3].

For the molecule `NC1CCCN(Cc2cccc(-c3ccc(-c4nc5ccccc5[nH]4)cc3)c2)C1.O=C(O)C(F)(F)F` (centres undefined), the Inhibition in assay [1] is listed as 100%; in assay [2] it was 73%; in assay [3], 25%.

In the case of `CCCCN(Cc1cc(Cl)c(OC)c(OC)c1)c1ccc(C(O)(C(F)(F)F)C(F)(F)F)cc1.O=C(O)C(F)(F)F`, the Inhibition in assay [1] amounted to 98%; in assay [2] it was 73%; in assay [3] it was 3%.

For `Cc1cc(NCc2ccccc2)nc(NCc2ccccc2)n1`, the Inhibition is given as 91% in assay [1], 18% in assay [2] and 21% in assay [3].

With `CNC(=O)c1cnc(Nc2ccc(OCC(O)CN(C)C)cc2)nc1Nc1cccc(OC(C)C)c1.O=C(O)C(F)(F)F` (centres undefined), the Inhibition is on record as 100% in assay [1], 100% in assay [2] and 21% in assay [3].

As for `CC1(C)OC[C@]2(C)[C@@H](CC[C@]3(C)C4=CC(=O)CCC4CC[C@@H]23)O1` (some centres undefined), the values for the Inhibition in assay [1], in assay [2] and in assay [3] were 97%, 95% and 0%, respectively.

Take `COC(=O)c1cccc(NC(=O)NC2CCN(c3ccnc(Nc4ccc(OC)cc4)n3)C2)c1` (centres undefined): the Inhibition in assay [1] amounted to 99%; in assay [2], 65%; in assay [3] it was 1%.

Regarding `N#CC(c1ccc(Br)cc1)c1ccc2c(C(F)(F)F)cc(C(F)(F)F)nc2n1` (centres undefined), the values for the Inhibition in assay [1], in assay [2] and in assay [3] were 100%, 98% and 75%, respectively.

`Cc1cc(CNCC(CCNc2cc(=O)c3ccccc3[nH]2)NCc2cc(Br)cc(Br)c2)oc1C` (centres undefined): the Inhibition in assay [1] is on record as 98%; in assay [2], 85%; in assay [3], 4%.

Regarding `CCS(=O)(=O)O.Cc1cc(NC(=O)NC(=N)N)ccc1Cl`, the results for the Inhibition in assay [1], in assay [2] and in assay [3] were 100%, 15% and 11%, respectively.

For the molecule `Cc1noc(C)c1-c1cccc(CNCc2ccc(-c3ccc(-c4nc5ccccc5[nH]4)s3)cc2)c1.O=C(O)C(F)(F)F`, the Inhibition in assay [1] is given as 100%; in assay [2], 79%; in assay [3], 41%.

As to `c1ccc(-c2cc(NCc3cccc4ccccc34)c3[nH]ncc3n2)cc1`, the Inhibition in assay [1] is recorded as 93%; in assay [2], 5%; in assay [3] it was 7%.

For `Cc1cccc2nc(-c3cccc(-c4cccc(CNCc5cccc(N)c5)c4)c3)[nH]c12.O=C(O)C(F)(F)F`, the Inhibition in assay [1] worked out at 100%; in assay [2], 73%; in assay [3], 14%.

Turning to `CC(=NO)C1=C(O)C(c2ccccc2)N(c2ccccc2)C1=O` (centres undefined), the Inhibition in assay [1] worked out at 99%; in assay [2], 23%; in assay [3], 12%.

On to `COc1cc2c(cc1C(F)(F)F)N(C(=O)Nc1cc(F)cc(-c3cncnc3)c1)CC2`, for which the Inhibition in assay [1] is on record as 97%; in assay [2], 52%; in assay [3], 15%.

In the case of `Nc1nonc1-c1nc2c(-c3cccc(Cl)c3)nccc2n1CCCNC(=O)Cc1ccc(Cl)cc1`, the results for the Inhibition in assay [1], in assay [2] and in assay [3] were 94%, 92% and 0%, respectively.

`Cc1cccc2nc(-c3ccc(-c4cccc(CNC(C)C)c4)s3)[nH]c12.O=C(O)C(F)(F)F`: the Inhibition in assay [1] is 100%; in assay [2] it was 97%; in assay [3], 12%.

`CN(CCN1CCC(c2c[nH]c3ccccc23)CC1)C(=O)OCCCCCNC(=O)/C=C/c1ccc(Cl)c(Cl)c1`: the Inhibition in assay [1] was determined as 95%; in assay [2], 44%; in assay [3], 39%.

With `CS(=O)(=O)Cc1ccc(Nc2nccc(NC3CCN(c4nccc(C(F)(F)F)n4)CC3)n2)cc1`, the Inhibition was found to be 88% in assay [1], 23% in assay [2] and 34% in assay [3].

Regarding `CN1CCC(NCc2cccc(-c3cccc(-c4nc5cc(C(F)(F)F)ccc5[nH]4)c3)c2)CC1.O=C(O)C(F)(F)F`, the Inhibition in assay [1] came out at 100%; in assay [2], 100%; in assay [3] it was 35%.

Regarding `O=C(Nc1ccc(-c2cccc(-c3nc4cc(F)ccc4[nH]3)c2)cc1)c1ccncc1`, the Inhibition in assay [1] is listed as 96%; in assay [2], 18%; in assay [3], 58%.

`Cc1cnc(Nc2ccccc2)nc1N[C@@H](CCCN)C(=O)Nc1ccccc1.O=C(O)C(F)(F)F`: the figures for the Inhibition in assay [1], in assay [2] and in assay [3] were 100%, 0% and 0%, respectively.

These data come from ChEMBL document CHEMBL1157539, “Thousands of chemical starting points for antimalarial lead identification” (Nature, 2010).
